Our source for the inhibition values is PubChem BioAssay.

One may read the inhibition as the share of the control response that was lost under treatment.

Each structure is given as a SMILES string. Activity calls are given as the source filed them. The rule behind the calls is not given here.

The target in this assay is Pantothenate synthetase (Mycobacterium tuberculosis (strain ATCC 25618 / H37Rv)) (UniProt P9WIL5). Nature of the assay: Recombinant Mtb pantothenate synthetase (PanC) inhibitors, coupled enzyme, confirmatory (AID 375).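 Note: 0% = full reaction with vehicle and 100% = no enzyme background.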 The settings on record: coupled enzyme assay; at 10 µM, stronger effect = higher value.
Pantothenate synthetase (Mycobacterium tuberculosis (strain ATCC 25618 / H37Rv)), sequence (P9WIL5 whole entry, looked up): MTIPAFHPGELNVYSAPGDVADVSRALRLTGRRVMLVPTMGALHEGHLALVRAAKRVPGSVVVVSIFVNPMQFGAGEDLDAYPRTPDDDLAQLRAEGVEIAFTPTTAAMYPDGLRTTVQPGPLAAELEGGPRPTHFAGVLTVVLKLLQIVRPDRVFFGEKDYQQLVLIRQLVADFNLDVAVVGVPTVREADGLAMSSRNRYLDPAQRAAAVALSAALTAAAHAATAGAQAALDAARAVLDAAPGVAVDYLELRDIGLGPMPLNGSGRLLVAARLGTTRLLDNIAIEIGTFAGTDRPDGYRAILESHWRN
For `CC(C)(C)OC(=O)N1CC(O)CC1C(=O)OCC(=O)c1ccc(Cl)cc1` (stereo not given), the inhibition is 0% (inactive).
Regarding `COc1cc(C(=O)OCC(=O)N(C)Cc2ccccc2)cc(OC)c1OC`, the inhibition is 0% (inactive).
As to `O=C(CCCn1c(=O)[nH]c2ccsc2c1=O)N1CCN(c2ccccn2)CC1`, the inhibition was 3% (inactive).
Take `Cc1onc(-c2ccccc2)c1C(=O)Nc1sc2c(c1C(N)=O)CCC2`: the inhibition is 5% (inactive).
With `Cc1cc2ccccc2c(=O)n1CC(=O)N(C)c1ccc(F)cc1`, the inhibition was 0% (inactive).
Take `Cc1cccc(COc2ccc(/C(O)=C3\C(=O)C(=O)N(CCN(C)C)C3c3ccncc3)cc2)c1` (stereo not given): the inhibition was 13% (inactive).
With `C[C@]12CC[C@@H]3c4ccc(O[C@@H]5O[C@H](C(=O)O)[C@@H](O)[C@H](O)[C@H]5O)cc4CC[C@H]3[C@@H]1C[C@@H](O)[C@@H]2O`, the inhibition is 14% (inactive).
As for `O=C(NC1CCCC1)C1CCCN(S(=O)(=O)c2cccc3cccnc23)C1` (stereo not given), the inhibition was 2% (inactive).
In the case of `COc1ccccc1OC(=O)c1ccc2nsnc2c1`, the inhibition is 0% (inactive).
Regarding `CN1CCN(CCCN2c3ccccc3Sc3ccc(Cl)cc32)CC1`, the inhibition is 0% (inactive).
With `COc1ccc(Cn2nnnc2C(c2ccccn2)N2CCN(c3cc(Cl)ccc3C)CC2)cc1` (stereo not given), the inhibition was 0% (inactive).
Take `CC(=O)N1CCC2(CC1)CC(=O)c1cc(OCC(=O)NCc3ccco3)ccc1O2`: the inhibition was 3% (inactive).
As for `CCOC(=O)c1ccc(N=Cc2nc(-c3ccccc3)oc2OC(C)=O)cc1`, the inhibition is 0% (inactive).
On to `Cc1csc(NC(=O)C2CCCO2)n1` (stereo not given), for which the inhibition was 0% (inactive).
`Cc1ccc(-c2nn3c(=O)c(C)nnc3s2)cc1`: the inhibition is 0% (inactive).
As for `Cc1ccc(S(=O)(=O)N2CCN(C(=O)CSc3nnnn3C)C2)cc1`, the inhibition was 1% (inactive).
Turning to `CCCOc1cccc(C2/C(=C(/O)c3ccccc3)C(=O)C(=O)N2CCN(C)C)c1` (stereo not given), the inhibition is 0% (inactive).
In the case of `Cc1cccc(OCCCC(=O)O)c1`, the inhibition is 3% (inactive).
`COc1ccc(CCn2c(=N)c(C(=O)NCc3ccco3)cc3c(=O)n4ccccc4nc32)cc1`: the inhibition is 0% (inactive).
Under `COCCCNC(=O)C1CCCN(C(=O)Nc2ccc(OC)cc2)C1` (stereo not given) stands 2% (inactive).
Under `CCC(=O)Nc1ccc(NC(=O)c2cccc(OC)c2)nc1` stands 0% (inactive).
Take `O=C(NCc1ccco1)C1CCN(C(=O)c2cc3sccc3n2Cc2ccc(F)cc2)CC1`: the inhibition was 5% (inactive).
In the case of `CNC(=O)c1ccccc1NC(=O)c1c(O)c2c([nH]c1=O)CCCC2`, the inhibition was 7% (inactive).
With `COc1ccc(C2CC(C(F)(F)F)n3ncc(C(=O)NCc4cccnc4)c3N2)cc1OC` (stereo not given), the inhibition was 0% (inactive).
In the case of `Cc1ccc(Cn2c(SCCN3CCCCC3)nc3c2c(=O)[nH]c(=O)n3C)cc1`, the inhibition was 2% (inactive).
In the case of `CCCC(=O)Nc1cc(C)c(NC(=O)c2ccccn2)cn1`, the inhibition is 0% (inactive).
Take `Cc1ccc(N2CC(C(=O)Nc3nnc(C)s3)CC2=O)cc1` (stereo not given): the inhibition is 6% (inactive).
As for `O=C(CCC(=O)N(c1cccc(F)c1)C(C(=O)NC1CCCC1)c1ccncc1)Nc1cccnc1` (stereo not given), the inhibition was 0% (inactive).
Consider `CCCCSc1nnc([C@H](C)NC(=O)OC(C)(C)C)o1`, for which the inhibition is 2% (inactive).
`COc1cc(NC(=O)Cc2nn(C)c(=O)c3ccccc23)cc(OC)c1`: the inhibition is 0% (inactive).
As for `Cc1ccc(OCCC(=O)OCC(=O)C(C)(C)C)cc1`, the inhibition is 8% (inactive).
In the case of `Cc1ccc(CNC(=O)COC(=O)c2c(C)noc2C)cc1` it was 0% (inactive).
Under `COc1ccc(CNc2oc(COc3ccccc3Cl)nc2C#N)cc1` stands 0% (inactive); under `O=P(O)(CN1CCCCCC1)CN1CCCCCC1`, 0% (inactive); under `C=CCn1c(=O)c2ccccc2n2c(SCC(=O)Nc3cc(C)on3)nnc12`, 0% (inactive).
`CC(c1ccco1)N(C(=O)COc1ccc(Cl)cc1Cl)c1ccccn1` (stereo not given): the inhibition was 4% (inactive).
In the case of `COCCCNC(=O)CCc1nc2cccnc2n1Cc1ccc(OC)cc1` it was 0% (inactive); in that of `COc1ccccc1S(=O)(=O)n1cc(Cc2ccccc2)c(N)n1`, 0% (inactive); in that of `Cc1ccc2c(c1)-c1c(cnn1CC(=O)Nc1ccccc1N1CCN(C)CC1)CO2`, 0% (inactive).
As to `CCOC(=O)c1cccc(NC(=O)CSc2nnc(-c3cccnc3)n2C)c1`, the inhibition was 7% (inactive).
